The values below come from PubChem BioAssay (NCI).

Compounds without any hit were thinned out: in the full panel of roughly 83,000, 20% have a hit.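 How to read the values: 0–100, growth inhibition (40 = 60% inhibited); 0, no net growth; -100 to 0, cell death (-40 = 40% of starting cells died; -100 = all dead).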 Activity calls are given as the source filed them. Rule for the calls: active = growth percent below 10; inactive = the rest.

The test system of the assay is SR leukemia. Nature of the assay: NCI-60 one-dose screen, 48 h (100 = growth as untreated, 0 = no growth, -100 = all killed). To be noted: 10 µM unless noted.
Consider `C=CCn1c(C)nc2cc(Nc3nc(N4CCCC4)nc4ccccc34)ccc21`, for which the growth is 5.75% (active).

For the compound `COc1cc(/C=C/C(=O)c2cccc(-n3cc(-c4ccccc4)[nH]c3=O)c2)ccc1O`, the growth is 15.3% (inactive).

As to `C=CCOC1=CC(=O)c2ccccc2C1=O`, the growth was 9.62% (active).

In the case of `Cn1cc(-c2csc(-c3ccccc3)n2)c2cccnc21`, the growth was 0.511% [100 µM] (active).

`O=C(COc1ccc(/C=C2\Oc3ccccc3C2=O)cc1)Nc1nc2c(s1)CCCC2`: the growth is -90.7% (active).

On to `Cc1cc(NCCCCNc2ccnc3cc(Cl)ccc23)nc(Nc2ccc(C(=O)N3CCCC3)cc2)n1`, for which the growth is -28.9% (active).

Regarding `CC(C)CCC[C@@H](C)[C@H]1CC[C@H]2[C@@H](Nc3ccc(O)cc3)CCC[C@]12C`, the growth is 71.8% (inactive).

Consider `CC(=O)n1c(-c2ccc(Cl)cc2)nc2c(c1=O)C(c1ccc(Cl)cc1)c1sc3c(Cl)cccc3c1O2` (centres undefined), for which the growth is -14.9% (active).

`CN1CCN(CCCOc2ccc3nc(Nc4ccc(F)c(F)c4)ccc3c2)CC1`: the growth is -6.22% (active).

For `COc1ccc2[nH]c(O)c(/C=c3/cc4c(c(-c5ccc(F)c(OC)c5)n3)=Nc3ccccc3-4)c2c1`, the growth was 2.4% (active).

`CC(=O)C(C)Cc1cc2c(cc1C)C(C)(C)CCC2(C)C` (centres undefined): the growth is 131% (inactive).

Consider `CCCCn1c(=O)c2c(nc3n2CCCN3CCc2ccc(OCC(=O)NCCN(CC)CC)cc2)n(CCCC)c1=O`, for which the growth was -22% (active).

In the case of `COc1cc2c(cc1-c1c(C)noc1C)ncc1nc(C3CCC(F)(F)CC3)n(C3CCC(OC(F)F)CC3)c12` (centres undefined), the growth is 33.5% (inactive).

Turning to `CCCCCCCCCCCCCCCCCCOc1ccccc1CC(=O)OCCC[N+](C)(C)C`, the growth is 56.6% (inactive).
